Source: the supplement of paper PMC6411743
± gives the standard deviation of the averaged measurements. Of roughly 5,400 targets only a part is listed; those with the largest changes were picked by preference.

Compound: Nc1nc2c(ncn2[C@@H]2O[C@H](COP(=O)(O)OP(=O)(O)OP(=O)(O)O)[C@@H](O)[C@H]2O)c(=O)[nH]1 [guanosine triphosphate]
Assay: NP40-soluble protein abundance relative to vehicle (solubility fold change) (ratio); higher = more soluble protein in presence of GTP
Outline: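 Jurkat crude lysate prepared with a Dounce homogeniser was treated at eight concentrations spanning 0.1 to 10 mM, 10 min at room temperature then 3 min at 37 °C. Solubilisation with 0.8% NP40 and benzonase and ultracentrifugation preceded TMT labelling of the supernatant for LC-MS/MS. Fold change against the detergent-processed vehicle was determined per replicate from vsn-normalised intensities, across three independent experiments.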

Chain of UniProt P28907 (P28907 whole entry): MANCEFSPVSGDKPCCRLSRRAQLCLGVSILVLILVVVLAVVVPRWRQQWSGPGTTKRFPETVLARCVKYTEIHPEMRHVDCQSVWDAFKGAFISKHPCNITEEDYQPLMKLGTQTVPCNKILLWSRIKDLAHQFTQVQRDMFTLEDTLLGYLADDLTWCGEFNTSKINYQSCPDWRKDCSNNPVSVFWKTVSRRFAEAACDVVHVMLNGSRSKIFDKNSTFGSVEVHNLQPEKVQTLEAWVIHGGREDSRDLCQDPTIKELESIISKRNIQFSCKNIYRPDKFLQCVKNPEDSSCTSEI
Chain of UniProt Q01081 (Q01081 whole entry, looked up, other chains not shown): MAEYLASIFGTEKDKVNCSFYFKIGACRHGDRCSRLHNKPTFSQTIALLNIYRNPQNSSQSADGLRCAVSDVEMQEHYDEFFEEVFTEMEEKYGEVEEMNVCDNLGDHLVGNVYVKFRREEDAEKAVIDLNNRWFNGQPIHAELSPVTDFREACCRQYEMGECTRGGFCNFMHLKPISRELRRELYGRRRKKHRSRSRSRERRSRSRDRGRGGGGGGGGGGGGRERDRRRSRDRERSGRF
Chain of UniProt Q9NXW2 (Q9NXW2 whole entry, one chain of several): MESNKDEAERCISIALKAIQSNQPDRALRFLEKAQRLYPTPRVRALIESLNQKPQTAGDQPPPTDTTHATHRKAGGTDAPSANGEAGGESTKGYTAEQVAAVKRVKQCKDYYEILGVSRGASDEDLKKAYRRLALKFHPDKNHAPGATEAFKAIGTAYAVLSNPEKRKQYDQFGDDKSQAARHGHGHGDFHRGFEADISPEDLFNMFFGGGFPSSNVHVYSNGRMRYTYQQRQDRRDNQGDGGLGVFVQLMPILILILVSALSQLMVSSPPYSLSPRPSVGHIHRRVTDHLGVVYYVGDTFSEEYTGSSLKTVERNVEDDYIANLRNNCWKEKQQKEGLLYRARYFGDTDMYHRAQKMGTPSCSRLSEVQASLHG
Chain of UniProt O95644 (O95644 whole entry): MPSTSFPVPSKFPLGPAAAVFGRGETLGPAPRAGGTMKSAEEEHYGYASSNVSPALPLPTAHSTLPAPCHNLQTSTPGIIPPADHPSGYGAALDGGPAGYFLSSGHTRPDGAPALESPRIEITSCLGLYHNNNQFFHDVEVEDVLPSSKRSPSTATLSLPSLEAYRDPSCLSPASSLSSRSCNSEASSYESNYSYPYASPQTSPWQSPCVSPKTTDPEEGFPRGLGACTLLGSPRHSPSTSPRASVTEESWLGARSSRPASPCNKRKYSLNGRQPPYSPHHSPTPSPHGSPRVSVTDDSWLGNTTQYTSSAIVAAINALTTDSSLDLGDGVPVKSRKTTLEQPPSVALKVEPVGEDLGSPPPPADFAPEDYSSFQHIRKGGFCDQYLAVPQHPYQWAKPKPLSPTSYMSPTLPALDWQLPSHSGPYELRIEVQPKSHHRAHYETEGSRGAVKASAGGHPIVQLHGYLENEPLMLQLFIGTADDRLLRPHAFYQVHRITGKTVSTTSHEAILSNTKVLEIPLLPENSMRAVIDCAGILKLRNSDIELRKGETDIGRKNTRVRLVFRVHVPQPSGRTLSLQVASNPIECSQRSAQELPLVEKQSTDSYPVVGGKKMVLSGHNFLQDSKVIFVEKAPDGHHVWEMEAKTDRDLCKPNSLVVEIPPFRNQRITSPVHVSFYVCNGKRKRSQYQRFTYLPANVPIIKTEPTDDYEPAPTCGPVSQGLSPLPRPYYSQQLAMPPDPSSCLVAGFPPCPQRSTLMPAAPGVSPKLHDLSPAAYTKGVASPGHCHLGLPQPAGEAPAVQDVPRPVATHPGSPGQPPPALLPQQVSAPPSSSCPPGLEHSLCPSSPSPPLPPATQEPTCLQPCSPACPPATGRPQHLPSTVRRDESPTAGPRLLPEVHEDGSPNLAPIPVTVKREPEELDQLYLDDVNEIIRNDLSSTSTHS
Chain of UniProt O15042 (O15042 whole entry, one chain of several): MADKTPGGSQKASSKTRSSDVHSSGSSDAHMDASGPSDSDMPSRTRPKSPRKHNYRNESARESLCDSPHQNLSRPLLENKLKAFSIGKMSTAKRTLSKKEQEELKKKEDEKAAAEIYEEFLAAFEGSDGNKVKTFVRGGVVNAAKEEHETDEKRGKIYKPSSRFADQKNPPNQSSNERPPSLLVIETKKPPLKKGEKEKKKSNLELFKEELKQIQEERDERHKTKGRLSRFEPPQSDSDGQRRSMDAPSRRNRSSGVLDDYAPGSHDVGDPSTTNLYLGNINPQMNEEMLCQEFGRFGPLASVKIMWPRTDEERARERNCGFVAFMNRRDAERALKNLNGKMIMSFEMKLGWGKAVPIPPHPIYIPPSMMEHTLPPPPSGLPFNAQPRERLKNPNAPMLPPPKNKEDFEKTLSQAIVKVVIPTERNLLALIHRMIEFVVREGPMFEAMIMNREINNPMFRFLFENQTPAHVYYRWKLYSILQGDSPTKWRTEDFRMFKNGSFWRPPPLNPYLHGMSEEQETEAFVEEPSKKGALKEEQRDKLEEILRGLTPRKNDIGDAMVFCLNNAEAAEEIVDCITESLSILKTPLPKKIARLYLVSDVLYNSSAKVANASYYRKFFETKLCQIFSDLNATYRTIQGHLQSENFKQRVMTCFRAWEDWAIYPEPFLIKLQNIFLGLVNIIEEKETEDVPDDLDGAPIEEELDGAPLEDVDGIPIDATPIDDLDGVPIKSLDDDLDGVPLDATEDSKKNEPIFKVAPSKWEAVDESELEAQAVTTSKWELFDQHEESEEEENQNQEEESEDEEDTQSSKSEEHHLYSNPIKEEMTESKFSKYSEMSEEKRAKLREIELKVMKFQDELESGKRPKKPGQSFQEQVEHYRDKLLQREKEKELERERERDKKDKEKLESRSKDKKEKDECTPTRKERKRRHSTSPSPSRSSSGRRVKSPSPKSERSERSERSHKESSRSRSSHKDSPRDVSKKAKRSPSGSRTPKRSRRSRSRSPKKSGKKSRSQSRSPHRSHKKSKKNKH
Chain of UniProt Q9Y421 (Q9Y421 whole entry, one chain of several): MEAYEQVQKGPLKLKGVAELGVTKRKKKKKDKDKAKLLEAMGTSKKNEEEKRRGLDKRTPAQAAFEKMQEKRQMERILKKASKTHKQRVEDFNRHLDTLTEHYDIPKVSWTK
Chain of UniProt P17096 (P17096 whole entry): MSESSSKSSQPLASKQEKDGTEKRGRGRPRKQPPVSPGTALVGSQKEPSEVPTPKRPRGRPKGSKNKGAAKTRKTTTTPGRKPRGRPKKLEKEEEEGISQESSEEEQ
Chain of UniProt P36915 (P36915 whole entry): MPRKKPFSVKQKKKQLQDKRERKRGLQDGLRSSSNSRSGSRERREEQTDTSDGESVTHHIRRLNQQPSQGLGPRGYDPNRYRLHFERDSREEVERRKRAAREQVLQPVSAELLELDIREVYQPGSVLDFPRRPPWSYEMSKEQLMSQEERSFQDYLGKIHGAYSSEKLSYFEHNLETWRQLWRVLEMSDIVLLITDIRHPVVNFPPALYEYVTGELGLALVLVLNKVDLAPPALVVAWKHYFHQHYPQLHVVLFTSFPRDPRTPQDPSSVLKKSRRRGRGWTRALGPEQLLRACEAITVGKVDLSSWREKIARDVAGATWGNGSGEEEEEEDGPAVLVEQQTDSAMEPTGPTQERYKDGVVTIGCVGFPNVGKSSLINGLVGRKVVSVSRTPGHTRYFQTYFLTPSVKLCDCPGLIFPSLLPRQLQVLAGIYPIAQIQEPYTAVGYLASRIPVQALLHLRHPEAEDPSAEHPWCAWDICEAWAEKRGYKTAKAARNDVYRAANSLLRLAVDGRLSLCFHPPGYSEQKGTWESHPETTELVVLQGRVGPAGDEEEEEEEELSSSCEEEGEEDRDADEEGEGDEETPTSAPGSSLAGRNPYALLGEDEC
Chain of UniProt P11216 (P11216 whole entry): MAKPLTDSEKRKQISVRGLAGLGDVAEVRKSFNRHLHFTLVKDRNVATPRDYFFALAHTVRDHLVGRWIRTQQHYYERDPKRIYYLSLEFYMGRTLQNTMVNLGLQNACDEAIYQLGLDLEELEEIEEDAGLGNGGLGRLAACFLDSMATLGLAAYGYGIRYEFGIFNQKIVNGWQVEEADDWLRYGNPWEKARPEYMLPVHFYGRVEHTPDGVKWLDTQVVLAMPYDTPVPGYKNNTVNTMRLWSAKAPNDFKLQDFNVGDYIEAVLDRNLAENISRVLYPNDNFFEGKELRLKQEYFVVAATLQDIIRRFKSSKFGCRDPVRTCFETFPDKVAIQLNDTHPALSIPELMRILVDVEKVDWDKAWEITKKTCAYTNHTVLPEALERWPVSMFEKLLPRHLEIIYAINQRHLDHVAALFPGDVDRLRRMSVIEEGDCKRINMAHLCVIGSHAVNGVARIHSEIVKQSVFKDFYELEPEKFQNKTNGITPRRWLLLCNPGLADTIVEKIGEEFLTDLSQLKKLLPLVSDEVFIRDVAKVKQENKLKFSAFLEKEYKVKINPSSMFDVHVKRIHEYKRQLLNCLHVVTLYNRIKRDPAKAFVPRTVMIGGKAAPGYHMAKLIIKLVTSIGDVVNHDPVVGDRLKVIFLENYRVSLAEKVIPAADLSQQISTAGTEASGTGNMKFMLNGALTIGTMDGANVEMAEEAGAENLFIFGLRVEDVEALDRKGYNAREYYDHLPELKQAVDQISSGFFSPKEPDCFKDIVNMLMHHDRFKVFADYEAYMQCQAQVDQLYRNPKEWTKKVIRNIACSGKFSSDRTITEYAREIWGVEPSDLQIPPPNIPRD
Chain of UniProt P05114 (P05114 whole entry): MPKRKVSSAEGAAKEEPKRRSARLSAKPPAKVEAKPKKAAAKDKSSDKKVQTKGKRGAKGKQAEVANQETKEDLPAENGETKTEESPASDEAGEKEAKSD
Chain of UniProt P16403 (P16403 whole entry): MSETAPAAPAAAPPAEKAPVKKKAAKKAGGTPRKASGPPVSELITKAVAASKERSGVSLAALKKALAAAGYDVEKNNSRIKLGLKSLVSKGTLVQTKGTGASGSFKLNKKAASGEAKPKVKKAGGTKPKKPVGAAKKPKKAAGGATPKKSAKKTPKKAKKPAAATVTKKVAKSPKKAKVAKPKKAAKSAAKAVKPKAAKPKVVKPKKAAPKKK

Target	NP40-soluble protein abundance (concentration: 0.1mM)	NP40-soluble protein abundance (concentration: 0.5mM)	NP40-soluble protein abundance (concentration: 1mM)	NP40-soluble protein abundance (concentration: 2mM)	NP40-soluble protein abundance (concentration: 4mM)	NP40-soluble protein abundance (concentration: 6mM)	NP40-soluble protein abundance (concentration: 8mM)	NP40-soluble protein abundance (concentration: 10mM)
PYGB (UniProt P11216)	1.11 ± 0.12	1.19 ± 0.21	1.2 ± 0.28	1.45 ± 0.5	1.71 ± 0.63	1.78 ± 0.69	1.75 ± 0.61	1.79 ± 0.67
UniProt P17096|P17096-2	1.06 ± 0.062	1.06 ± 0.12	1.21 ± 0.081	1.33 ± 0.12	1.37 ± 0.14	1.69 ± 0.3	1.55 ± 0.21	2.02 ± 0.076
UniProt O95644|O95644-10|O95644-11|O95644-2|O95644-3|O95644-4|O95644-5|O95644-6|O95644-8	1.01 ± 0.2	1.07 ± 0.094	1.25 ± 0.18	1.37 ± 0.17	1.31 ± 0.29	1.34 ± 0.19	1.17 ± 0.053	1.34 ± 0.3
UniProt O75554|O75554-2	1.01 ± 0.045	1.07 ± 0.1	1.08 ± 0.083	1.05 ± 0.12	1.04 ± 0.059	1.09 ± 0.12	1.12 ± 0.072	1.06 ± 0.034
HIST1H1E (UniProt P10412)	1.02 ± 0.12	1.05 ± 0.1	1.13 ± 0.15	1.24 ± 0.11	1.26 ± 0.055	1.38 ± 0.064	1.28 ± 0.18	2.05 ± 0.41
GNL1 (UniProt P36915)	1.05 ± 0.023	1.03 ± 0.019	0.972 ± 0.033	0.95 ± 0.015	0.9647 ± 0.0095	0.944 ± 0.02	0.959 ± 0.045	0.906 ± 0.061
K7EIY1|Q9Y421 (UniProt Q9Y421)	1.045 ± 0.0048	0.987 ± 0.15	1.07 ± 0.11	1.14 ± 0.14	1.25 ± 0.12	1.21 ± 0.2	1.24 ± 0.11	1.37 ± 0.088
UniProt P27540|P27540-2|P27540-4	0.978 ± 0.071	0.957 ± 0.12	0.957 ± 0.027	0.982 ± 0.11	1.02 ± 0.023	0.961 ± 0.055	0.961 ± 0.059	0.927 ± 0.027
UniProt P28907	0.92 ± 0.058	0.876 ± 0.075	0.927 ± 0.063	0.902 ± 0.091	0.891 ± 0.088	0.925 ± 0.088	0.895 ± 0.1	0.894 ± 0.058
UniProt O15042|O15042-2|E7ET15	1 ± 0.011	1.08 ± 0.013	1.15 ± 0.05	1.18 ± 0.094	1.24 ± 0.13	1.32 ± 0.14	1.4 ± 0.22	1.37 ± 0.23
XPO1 (UniProt O14980)	1.01 ± 0.027	1.02 ± 0.033	0.936 ± 0.022	0.926 ± 0.072	0.916 ± 0.054	0.918 ± 0.033	0.882 ± 0.023	0.848 ± 0.044
CDC34 (UniProt P49427)	1.69 ± 0.2	1.07 ± 0.037	1.79 ± 0.077	1.15 ± 0.11	1.16 ± 0.092	1.12 ± 0.1	1.01 ± 0.078	1.06 ± 0.084
ARID1A (UniProt O14497)	0.993 ± 0.031	1.06 ± 0.016	1.08 ± 0.055	1.08 ± 0.084	1.1 ± 0.1	1.12 ± 0.12	1.16 ± 0.17	1.13 ± 0.17
NUP62 (UniProt P37198)	0.8692 ± 0.0052	0.889 ± 0.025	1.01 ± 0.021	0.955 ± 0.038	0.988 ± 0.064	1.06 ± 0.053	1.08 ± 0.052	1.19 ± 0.047
TIMM44 (UniProt O43615)	0.992 ± 0.035	0.989 ± 0.041	0.993 ± 0.057	0.946 ± 0.058	0.954 ± 0.09	0.914 ± 0.082	0.946 ± 0.058	0.93 ± 0.064
HIST1H1C (UniProt P16403)	0.984 ± 0.038	1.11 ± 0.074	1.18 ± 0.072	1.22 ± 0.048	1.23 ± 0.096	1.38 ± 0.074	1.26 ± 0.1	1.78 ± 0.15
P0DN76|Q01081|Q01081-2 (UniProt Q01081+P0DN76)	1.23 ± 0.074	1.61 ± 0.28	1.64 ± 0.32	1.67 ± 0.32	1.71 ± 0.36	1.78 ± 0.4	1.79 ± 0.45	1.76 ± 0.38
UniProt P48634|P48634-2|P48634-3	1.07 ± 0.034	1.06 ± 0.0091	1.19 ± 0.1	1.27 ± 0.03	1.42 ± 0.062	1.52 ± 0.096	1.7 ± 0.19	1.84 ± 0.28
HMGN1 (UniProt P05114)	1.26 ± 0.29	1.29 ± 0.33	1.39 ± 0.48	1.52 ± 0.48	1.34 ± 0.34	1.83 ± 0.67	1.66 ± 0.36	1.8 ± 0.33
J3KPS0|Q9NXW2|Q9NXW2-2 (UniProt Q9NXW2)	1.01 ± 0.065	0.995 ± 0.088	0.984 ± 0.083	0.935 ± 0.064	0.913 ± 0.066	0.918 ± 0.1	0.967 ± 0.082	0.925 ± 0.063
STMN1 (UniProt P16949)	0.911 ± 0.0092	0.899 ± 0.048	0.994 ± 0.014	0.909 ± 0.042	0.85 ± 0.069	0.935 ± 0.1	0.971 ± 0.089	0.995 ± 0.041
J3KNZ9 (UniProt Q9HAH7)	1.01 ± 0.12	0.933 ± 0.095	0.978 ± 0.056	0.984 ± 0.061	0.971 ± 0.051	1.01 ± 0.05	1.02 ± 0.015	1.01 ± 0.061
J3KPP4|O95232|H0YA81 (UniProt O95232)	1.13 ± 0.027	1.45 ± 0.062	1.54 ± 0.1	1.54 ± 0.095	1.56 ± 0.12	1.63 ± 0.13	1.72 ± 0.19	1.74 ± 0.18
UniProt P17812	1.04 ± 0.085	1.03 ± 0.089	0.924 ± 0.05	0.916 ± 0.096	0.904 ± 0.077	0.883 ± 0.076	0.864 ± 0.041	0.819 ± 0.086
P39880-3|Q13948|Q13948-2|P39880 (UniProt Q13948+P39880)	0.948 ± 0.035	0.948 ± 0.058	1.01 ± 0.049	0.978 ± 0.063	1.01 ± 0.054	0.997 ± 0.052	1.03 ± 0.024	1.05 ± 0.063
KIN (UniProt O60870)	0.9988 ± 0.0042	0.993 ± 0.013	0.9497 ± 0.0058	0.929 ± 0.029	0.916 ± 0.021	0.908 ± 0.024	0.9015 ± 0.007	0.885 ± 0.053
GSTM2 (UniProt P28161)	1.03 ± 0.058	0.947 ± 0.051	1 ± 0.1	0.976 ± 0.085	0.956 ± 0.1	0.932 ± 0.11	0.886 ± 0.091	0.899 ± 0.12
UniProt P35606|P35606-2	1.04 ± 0.075	1.07 ± 0.11	0.994 ± 0.089	1.04 ± 0.12	1.04 ± 0.12	1.03 ± 0.12	1.01 ± 0.097	0.984 ± 0.087
UniProt P54578|P54578-2	0.975 ± 0.029	0.998 ± 0.021	0.935 ± 0.027	0.922 ± 0.013	0.903 ± 0.026	0.897 ± 0.02	0.895 ± 0.038	0.876 ± 0.046
